Bioassay records (PubChem)
Most compounds without a hit are left out; they make up all but 8.2% or so of the library.
ELG1 repair inh – inhibitors of ELG1-dependent DNA repair in HEK293T cells | HEK293T ELG1-luciferase reporter, luminescence, 16 h; DNA damage induced by 5-fluorouridine | Potency, µM (doses to about 46.1 µM), for the others: at the highest dose activity change, negative = inhibition, actives largely listed as inhibitors | actives 2.3% (n = 330,000) | AID 504467; note: % is set by controls: 0 for no effect and ±100 for the full control effect; nearly all actives have a fitted effect of over 55% in size
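Reporter activity after DNA damage by 5-fluorouridine is monitored. Compound-treated cells incubate 16 hr at 37 °C, then ONE-Glo is added for 30 min before luminescence reading.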
KB-V1 MDR tox – kills drug-selected multidrug resistant KB-V1 cells; KB-V1 MDR cells viability, CellTiter-Glo, 72 h; Potency, µM (doses to about 46.1 µM), hits mostly cytotoxic; actives 3.4% (n = 400,000); AID 1347076; note: % is set by controls: 0 for no effect and ±100 for the full control effect; nearly all actives have a fitted effect of over 60% in size
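Cytotoxicity toward P-gp-expressing KB-V1 cells was determined as loss of CellTiter-Glo luminescence after 72 h at 37 degrees C. Compounds were tested in quantitative HTS format across a concentration range, with curves fitted to normalized data.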
SW480 rerep – induces DNA re-replication in SW480 colon adenocarcinoma cells | actives 1.8% (n = 340,000) | SW480 DNA re-replication, Hoechst DNA content imaging, 48 h | AID 624297 | Potency, µM (doses to about 46.1 µM), inactives show at the top dose re-replication activation, most hits filed as activators; note: % of control where 0% means no effect; nearly all actives have a fitted effect of over 55% in size
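250 cells/well; 23 nL cpd via pin tool; 48 hr, 37 C, 5% CO2; Hoechst 40 min; imager read of total nuclear intensity, ex 405/em 500-530 nm.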
KB-3-1 cytotox – kills parental KB-3-1 adenocarcinoma cells. KB-3-1 viability, CellTiter-Glo ATP luminescence, 72 h. Potency, µM (doses to about 46.1 µM), actives largely listed as cytotoxic. actives 1.4% (n = 400,000); note: % is set by controls: 0 for no effect and ±100 for the full control effect; nearly all actives have a fitted effect of over 60% in size
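Screening of KB-3-1 cells (DMEM, 10% FBS, phenol-red free) ran from lowest to highest compound concentration; after 72 h at 37 °C viability was read luminescently and curves fitted.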
MCF10A rerep – DNA re-replication induction in MCF 10a cells; MCF 10A DNA re-replication, Hoechst nuclear intensity, 48 h; Potency, µM (titrated, usually from 46.1 µM), without a hit: at the highest dose activity, positive = re-replication, actives largely listed as activators; actives 2.9% (n = 350,000); note: % of control where 0% means no effect; nearly all actives have a fitted effect of over 50% in size
The depositor's hits bear a star; i = inactive; ? = inconclusive; nt = no result given. Calls come from the whole dose curve; as a rule, active = well fitted curve in the direction sought with a large enough effect; inconclusive = small, poorly fitted or top-dose-only effect, or another doubt; inactive = no such curve, though single readings can be large; an effect the other way counts as inactive or inconclusive. Potency is the fitted concentration of half-maximal effect.

SMILES | ELG1 repair inh | KB-V1 MDR tox | SW480 rerep | KB-3-1 cytotox | MCF10A rerep
COc1ccc(Nc2nc(N)nc(CSC(=S)N3CCOCC3)n2)cc1 | ? | i | ? | i | -3%
O=C(/C=C/c1ccccc1)c1c[nH]c2ccccc12 | ? | i | ? | i | -1%
CCN(CC)c1ccc2cc(C(=O)c3cccs3)c(=O)oc2c1 | nt | ? | nt | i | nt
CN(c1cccc(NC(=O)CN(c2ccc(C34CC5CC(CC(C5)C3)C4)cc2)S(C)(=O)=O)c1)S(C)(=O)=O | ? | 18µM* | -4% | ? | 5%
O=C(OCC(=O)N1CCCC1)c1c[nH]c2ccccc12 | ? | i | -3% | i | -6%
COc1ccccc1-n1ccnc(SCC(=O)NCc2ccccc2Cl)c1=O | ? | 21µM* | 2% | i | 5%
CC(C)CCn1c(=O)c2cccnc2n(CC(=O)Nc2ccccc2F)c1=O | nt | i | nt | i | nt
CC1(C)Cc2c(sc(/N=C/N3CCCCCC3)c2C#N)C(C)(C)N1 | -8% | i | 0% | ? | 16µM*
COC(=O)c1ccc(N2CCN(C)CC2)c(NC(=O)c2cc3ccccc3o2)c1 | -15% | 3.3µM* | -4% | i | 1%
CO/N=C(/CNC(=O)c1ccccc1Cl)c1ccc(Cl)cc1 | 26% | 23µM* | -73% | i | -2%
CCOC(=O)c1cc(C#N)c(Oc2cccc(C(F)(F)F)c2)nc1-c1ccccc1 | -10% | i | 6% | i | ?
Cc1noc(/C=C/c2cccnc2)c1[N+](=O)[O-] | ? | i | ? | 21µM* | ?
C/C(=N\NC(N)=S)c1ccc2c(c1)OCCO2 | ? | ? | -9% | ? | 0%
Cc1nc2ccc(NS(=O)(=O)c3ccc(C)c(C)c3)cc2s1 | ? | ? | 0% | i | 18%
O=C(Nc1ccc2oc(-c3ccccc3)nc2c1)c1cccs1 | ? | i | -5% | i | 8%
Cc1[nH]c2ccccc2c1C(=O)CSc1nc2ccccc2[nH]1 | -26% | 21µM* | ? | i | ?
Cc1ccc(S(=O)(=O)N2CCN(CCc3ccccc3)CC2)c(C)c1 | ? | ? | 2% | i | ?
CC1CN(C(=O)c2ccc(CNS(=O)(=O)c3cccc(Cl)c3)cc2)CC(C)O1 (stereo unspecified) | ? | nt | 8% | nt | 9%
COc1ccc(CCNc2cc(-c3ccccc3)nc3ncnn23)cc1 | ? | 2.6µM* | -43% | ? | -3%
Cn1c(=O)c2c(nc(Sc3ncccn3)n2Cc2ccccc2Cl)n(C)c1=O | ? | 23µM* | -13% | i | ?
CCCCC(=O)NC(c1ccc(N(CC)CC)cc1)c1ccc2cccnc2c1O (stereo unspecified) | ? | ? | ? | 4.6µM* | ?
Cn1nnnc1Sc1ncnc2scc(-c3cccc(S(C)(=O)=O)c3)c12 | ? | ? | 10% | 21µM* | 4.6µM*
FC(F)(F)c1cc(Oc2ccccc2)nc(-c2ccccn2)n1 | 2% | 15µM* | ? | ? | 18%
CCOC(=O)c1c(S(=O)(=O)N2CCC(C(=O)NCc3cccc(OC)c3)CC2)c(C)n(C)c1C | nt | i | nt | i | nt
Cc1cc(NC(=O)CN(C)S(=O)(=O)c2ccc3c(c2)CCCC(=O)N3)ccc1Br | nt | 16µM* | nt | ? | nt
SMILES | ELG1 repair inh | KB-V1 MDR tox | SW480 rerep | KB-3-1 cytotox | MCF10A rerep
Nc1ccc(O)cc1C(=O)OCC(=O)c1ccc(C2CCCCC2)cc1 | ? | i | 9.2µM* | i | 23µM*
CCCn1c(SCC(=O)N2CCc3ccccc3C2)nc2c1c(=O)n(C)c(=O)n2C | -18% | 3.7µM* | -2% | i | 3%
O=C(CSc1ccc2ccccc2n1)N/N=C/c1ccc(O)cc1 | -9% | i | -9% | i | ?
CNC(=O)CSc1ncnc2c1cnn2-c1ccccc1 | ? | i | -3% | i | 0%
CC(C)c1ccc(N(CC(=O)NCCCN2CCOCC2)S(=O)(=O)c2ccccc2)cc1 | ? | i | -9% | i | 14%
CCN(CC)C(=O)Oc1ccc2c(=O)c(-c3ccccc3)coc2c1 | ? | 21µM* | 6% | i | -15%
CCCCCCCCC/C(=N\O)c1ccccn1 | ? | i | ? | ? | 15µM*
Cc1ccccc1-c1ccccc1CN1[C@@H](C(C)C)COCCS1(=O)=O | -4% | i | 1% | ? | ?
Cc1cnc(C)c(Nc2nc(C(N)Cc3ccc(Cl)cc3)cs2)n1 (stereo unspecified) | nt | 21µM* | nt | ? | nt
Cc1ccc(NC(=O)CSC2=Nc3ccccc3C3CC=NN23)c(C)c1 (stereo unspecified) | ? | 13µM* | -5% | i | 8%
Cc1cc(C(F)(F)F)n2nc(-c3ccc(Br)cc3)cc2n1 | nt | ? | nt | i | nt
CCCOC(=O)c1ccc(-c2c(C)noc2-c2ccc(OC)cc2O)o1 | 21µM* | i | -9% | i | ?
Cc1cccc(C)c1OCC(=O)NNC(=S)NC(=O)C1CC1 | -15% | i | ? | ? | -30%
CCCCN(CCCC)c1ccc(/C=C2\C=Cc3ccccc32)cc1 | nt | i | nt | i | nt
Cc1ccc(S(=O)(=O)N(C)c2ccc(C(=O)NCC(c3ccco3)N(C)C)cc2)cc1 (stereo unspecified) | -20% | i | -1% | i | 9.2µM*
CSc1cccc(NC(=O)CCCOc2cc(=O)n(C)c3ccccc23)c1 | nt | i | nt | i | nt
OCCOCCN1CCN(C2=Nc3ccccc3Sc3ccccc32)CC1 | ? | i | -10% | i | -20%
Cc1ccc(C)c(NC(=S)/C(=C(\[O-])c2ccc(Cl)s2)[n+]2ccccc2)c1 | 10% | i | -10% | i | 0.65µM*
CCCn1c(=N)c(C(=O)NCc2ccc3c(c2)OCO3)cc2c(=O)n3cccc(C)c3nc21 | -12% | i | -2% | i | 0%
COc1cccc(-c2noc(CCC(=O)NC3CCCC3)n2)c1 | 8% | i | -17% | i | 9%
CCC(C(=O)NCCc1ccc(S(N)(=O)=O)cc1)c1ccccc1 (stereo unspecified) | nt | i | -80% | i | 1%
COc1cc2c(cc1OC)C(=O)N1[C@H]3c4ccccc4OC[C@@H]3[C@H](c3ccccc3)[C@]1(C)C(=O)N2 | -13% | ? | ? | i | 21%
Cn1cc(Cl)c(C(=O)NC(=S)Nc2sc3c(c2C#N)CCCCC3)n1 | ? | ? | -2% | i | ?
C/C(=N\Nc1nc2ccccc2[nH]1)c1ccc2c(c1)OCO2 | -7% | ? | 21µM* | i | ?
Cc1noc2ncnc(Sc3c(Cl)cccc3Cl)c12 | ? | ? | ? | ? | 4.5µM*
CN(c1cccc(NC(=O)CN(c2ccc(F)cc2)S(C)(=O)=O)c1)S(C)(=O)=O | 2% | i | 1% | i | -1%
Cc1ccnc(SCCn2c(N3CCOCC3)nc3c2c(=O)[nH]c(=O)n3C)n1 | nt | i | -2% | i | -4%
Cc1c(Cl)c([N+](=O)[O-])nn1CCCC(=O)Nc1c(C)n(C)n(-c2ccccc2)c1=O | -4% | i | -11% | i | -1%
